Measured values published in PubChem BioAssay AID1117319 (Southern Research Institute, 2015).
Values joined by “and” are separate entries in the source; they are usually repeats but may differ in a detail not shown here. Identical values can stand only once. Among all 260,000 compounds or so, about 1,500 (0.58%) were called active. Not shown: some 5% with an inconclusive outcome.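 Rule for the calls: active = inhibition above a set limit at one or more doses, reproduced on every date tested; inconclusive = results disagree between test dates, or hit never tested in dose response; inactive = the rest.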 These entries were drawn from the full list. Results with a measured potency or affinity are listed apart.

target: Virion infectivity factor (Human immunodeficiency virus type 1 group M subtype B (isolate BH10)) + Virion infectivity factor (Human immunodeficiency virus type 1 group M subtype B (isolate BRU/LAI)) + Virion infectivity factor (Human immunodeficiency virus type 1 group M subtype B (isolate PCV12)) + Virion infectivity factor (Human immunodeficiency virus type 1 group M subtype B (isolate HXB2)) + DNA dC->dU-editing enzyme APOBEC-3G (Homo sapiens) (UniProt P69720+P69721+P69722+P69723+Q9HC16); assay: inhibitors of Vif binding to APOBEC3G peptide, primary screen, biochemical, TR-FRET, GST-Vif 1-94, biotin-A3G peptide, dose response retest (AID 1117319); conditions: active compounds read high;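 note: Vif residues 1-94 fused to GST binding biotinylated APOBEC3G peptide 110-148; 0% = full assay without inhibitor and 100% = GST in place of GST-Vif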

inhibition, inactive:
CCOc1ccc2[nH]c(=O)c(CN(CCO)C(=O)c3ccc(OC)c(OC)c3)cc2c1 -0.38%, CCN(C(=O)COC(=O)c1cnc(C)cn1)c1c(N)n(Cc2ccccc2)c(=O)[nH]c1=O 2.12%, O=c1cc(-c2ccc(O)c(O)c2)oc2cc(O)cc(O)c12 15.6%, COc1c(O)cc2oc(-c3ccc(O)cc3)cc(=O)c2c1O 19.4%, O=c1cc(-c2ccc(O)c(O)c2)oc2ccc3ccccc3c12 10.7%, O=c1cc(-c2ccc(O)cc2)oc2cc(O[C@@H]3O[C@H](CO)[C@@H](O)[C@H](O)[C@H]3O[C@@H]3OC[C@](O)(CO)[C@H]3O)cc(O)c12 6.15%, COc1ccc(CNC(=O)CCC(=O)N2CCN(S(=O)(=O)c3cc([N+](=O)[O-])ccc3C)CC2)cc1 -6.42%, CN(C)c1ncc(/C=C2/C(=O)NC(=S)N(C3CCCCC3)C2=O)cn1 1.75%, CCOc1ccc(CCNS(=O)(=O)c2ccc3c(c2)oc(=O)n3C)cc1OCC 13.6%, c1ccc(CN2CCc3[nH]c4ccccc4c3C2)cc1 -5.69%, CC(C)CC(=O)N1CCN(C(=O)c2cccc(F)c2)CC1 -7.36%, COc1ccc(OCC(O)CN(C)C(=O)/C=C/c2cccc([N+](=O)[O-])c2)cc1 (stereo not drawn) -4.1%, O=c1oc(/C=C/c2ccccc2)nc2sc3c(c12)CCC3 70.5%, COc1ccc(/C=C/c2nc3sc4c(c3c(=O)o2)CCC4)cc1 -1.87%, CCc1ccccc1OCC(=O)OCC(=O)N1CC(=O)Nc2ccccc21 -5.84%, CS(=O)(=O)N(CC(=O)NCc1ccc2c(c1)OCO2)C1CCCCC1 -13.6%, COc1cccc(/C=N/N2CCOCC2)c1O 2.44%, Oc1ccccc1C=NN1CCCCCC1 -3.73%, CCN(CC)c1ccc(/C=N/N2CCOCC2)c(O)c1 -1.22%, CCN(CC)c1ccc(/C=N/N2C(=O)c3ccccc3C2=O)c(O)c1 19.7%, Oc1cccc(/C=N/N2CCCCC2)c1O -5.32%, O=C1c2ccccc2C(=O)N1/N=C/c1ccc(O)c(O)c1 29.1%, CCC(=O)C1CCCN(C(=O)CCc2nnc(C3(c4ccc(Cl)cc4)CCC3)o2)C1 (stereo not drawn) 8.39%, CCC(C)(C(=O)NC1CCCC1)N(C(=O)c1ccccn1)c1ccc(C)cc1 (stereo not drawn) 5.82%, CC(=O)Nc1cccc(C(=O)OCC(=O)NNC(=O)c2cccs2)c1 -1.93%, Cc1ccc(C2(C)NC(=O)N(CC(=O)Nc3nc(-c4ccccn4)cs3)C2=O)cc1 (stereo not drawn) 0.48%, COc1ccccc1OCC(=O)NCC(C)NC(=O)COc1ccccc1OC (stereo not drawn) 5.26%, COc1ccc(-c2cn(-c3ccc(C)cc3)c(=O)n2CC(=O)Nc2cccc(F)c2)cc1 7.83%, CCOc1cccc2sc(N(CCCN(C)C)C(=O)Cc3ccccc3)nc12 3.08%, CCc1c(C)sc(NC(=O)OC)c1C(=O)N1CCOCC1 -5.04%, CCc1c(C)sc(NC(=O)OC)c1C(N)=O -10.3%, OC(COCc1ccccc1)CN1CCCC1 (stereo not drawn) 1.73%, COc1ccc2oc(C(=O)c3ccccc3)c(NC(=O)CN3CCN(C)CC3)c2c1 1.78% and 5.75%
